Pf Dd2 growth: Plasmodium falciparum Dd2 growth inhibition | P. falciparum Dd2 growth, SYBR Green, 72 h | AID 1347417 | Potency, µM (top dose mostly 28.9 µM), for the others: top-dose activity, negative = inhibition, hits mostly inhibitors | hit rate 4.3% among 120,000; active = well fitted inhibition curve with a large enough effect;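 note: plate controls were DMSO vehicle for no effect and reference drug for full effect; nearly all actives have a fitted effect of over 65% in size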
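Readout: SYBR Green fluorescence, 485 nm excitation, 535 nm emission, after ~16 h lysis at 37C. Before that, Dd2-infected red cells (2.5% hematocrit) grew 72 h with compound, 29 uM top final concentration.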
The depositor's hits bear a star; i = inactive; [ ] = another dose, or the depositor's remark. The sample as a whole holds a higher share of hits than the screen did. Potency is the fitted concentration of half-maximal effect.

SMILES | Pf Dd2 growth
O=C(c1ccc(Br)s1)N(Cc1cccnc1)c1nc2ccc(F)cc2s1 | 2.5µM*
F[C@@H]1CN(Cc2ccc(C(F)(F)F)cc2)C[C@@H]1OCc1nc2ncccc2[nH]1 | i
CC(C)(C)NC(=O)N1CCC2(CC1)C(=O)N(CC(=O)NCC1CCCO1)CN2c1ccccc1 (stereo not drawn) | i
Cc1ccc(C)c(NC(=O)CSc2nc(-c3ccccc3Cl)nc3c2Cc2c(CO)cnc(C)c2O3)c1 | 9%
COC(=O)c1ccc(Cn2c(SCC(=O)NCc3ccccc3)nc3ccccc32)cc1 | 27%
COc1ccc(NC(=O)c2nn(C)c3c2CSc2ccc(C)cc2-3)cc1OC | i
CCOc1cc(-c2nnc(SCC(=O)Nc3ccc(F)c(F)c3)nc2-c2ccc(OC)c(OCC)c2)ccc1OC | 15%
COc1ccccc1C(=O)N1CC(Oc2ccc(F)cc2C)C1 | -20%[44.1 µM]
COc1ccc(CN2CCCC(c3nn(-c4ccc(OC)cc4)c(=O)[nH]3)C2)cc1 (stereo not drawn) | i
Cc1cccc(OCC(=O)N2CCC(c3n[nH]c(=O)n3Cc3ccc(F)cc3)CC2)c1 | 11µM*
COCCNC[C@@H]1C=C(C)[C@H](Cc2nnc(-c3ccc(N(C)C)cc3)o2)C[C@H]1C(C)C | 3.5µM*
COc1ccc2[nH]c3c(c2c1)CCN(C)C31CCN(C(=O)c2cccs2)CC1 | i
CC(C)CN1CC(C(=O)NCc2nc(-c3ccccc3)no2)CC1=O (stereo not drawn) | -8%
Cc1ccc(-c2noc(-c3nc(C(C)C)no3)n2)cc1 | -4%
COc1ccc(-c2ccnc(N[C@H]3CO[C@H]4[C@@H]3OC[C@H]4OC(=O)Nc3ccc(C(C)(C)C)cc3)n2)cc1 | i
CCN1C(=O)C2CC3(CCN(C(=O)c4cc5ccc(OC)cc5[nH]4)CC3)CN2C1=O (stereo not drawn) | -28%
O[C@@H]1CCN(Cc2nc(C3(O)CCN(C4COC4)CC3)cs2)C1 | 35%[44.1 µM]
COc1cc(OC)c(NC(=O)c2ccc3c(c2)N(Cc2ccc(C)cc2)CCS3)cc1Cl | 11µM*
Cc1ncc2c(n1)C[C@@H]1CC[C@H]2N1C(=O)Nc1ccc(C)c(C)c1 | i
Cn1cc(CN2C[C@@H]3C[C@H](C2)c2ccc(NC(=O)c4cccs4)c(=O)n2C3)c2ccccc21 | 7.9µM*
Cn1nccc1CN1CCC12Cc1ccccc1NC2=O (stereo not drawn) | 8%[44.1 µM]
COc1ccc(N2Cc3c(NCc4ccc(F)cc4)ncnc3N(C)CC2=O)cc1 | i
Cc1ccc(NC(=O)Cn2c(-c3cccc(Cl)c3)nc(C)c(CCO)c2=O)cc1 | -12%
O=Cc1ccccc1-c1cncc(C(=O)O)c1 | i
O=C(NCCCn1nccc1C1CC1)c1ccccc1C1CCNC1 (stereo not drawn) | 2%
SMILES | Pf Dd2 growth
CCCOCCCNC(=O)c1c(C)noc1-c1ccc2c(c1)OCO2 | 9%
COc1ccc(N2C(=O)C3(CCCCC3)C2C(=O)N2CCN(C(C)C)CC2)cc1 (stereo not drawn) | -26%
COc1ccc(N2CC(c3noc(-c4cccc(F)c4)n3)CC2=O)cc1OC (stereo not drawn) | 7%
O=C1NCCCCCN(C(=O)Cc2cccc(F)c2)[C@H]2CCC[C@@H]12 | -8%
Cc1noc(C)c1C(=O)NC1CCCc2c1[nH]c1c(Cl)cccc21 (stereo not drawn) | -8%
O=C(NCCn1cccc1-c1nc(-c2ccc3c(c2)OCO3)no1)c1ccc2c(c1)OCO2 | 13µM*
CSc1ccc(NC(=O)C2CCN(c3ncccn3)CC2)cc1 | i
O=C([C@@H]1C[C@H](Oc2cccnc2)CN1C(=O)c1ccsc1)N1CCOCC1 | -1%
Cc1cc2c(cc1C(=O)N1C[C@@H](CN(C)CCO)[C@@H](CO)C1)OCCO2 | -21%
Cc1nn(-c2ccc(C(F)(F)F)cc2)c(C)c1[C@@H]1C=C[C@@H](NC(=O)CCC(=O)O)C1 | i
COc1cccc(-c2noc(N3CCCC3)n2)c1OC | -5%
COCCC(=O)N[C@H]1CC[C@]2(C)CCC([C@H](C)C(=O)NCc3ccc(F)cc3)[C@H](O)[C@H]2[C@@H]1C (stereo partly drawn) | i
CN1CCc2nc(N(C)C)[nH]c(=O)c2CC1 | 2%[5.79 µM]
O=C(NCc1nnc2ccc(-c3ccccc3)nn12)c1ccncc1 | 0%
CCCn1ccc2sc(C)c(C(=O)NCc3ccc(C)cc3)c2c1=O | i
Cc1nn(-c2ccc(F)cc2)c(C)c1[C@@H]1C=C[C@@H](NS(=O)(=O)c2cccs2)C1 | i
Cc1ccc(C(=O)N2CCC3(CC2)N=C(c2ccccc2)NO3)cc1 | i
COc1ccc(-c2ccc3ncc(Nc4cccnc4OC)n3n2)cc1OC | -6%[44.1 µM]
CC(C)(C)c1ccc(-c2cc(C[C@H]3CNCC[C@H]3CC(=O)N3CCCCC3)no2)cc1 | 5µM*
COCC1CN(C2CCC2)CC12CCN(C(=O)c1cccc(C)c1)CC2 (stereo not drawn) | 8.9µM*
CCOc1ccccc1NC(=O)CN1C(=O)NC(c2ccc(Cl)cc2)C2=C1COC2=O (stereo not drawn) | -15%
Cc1ccc(C(=O)N2CCCCCCNC(=O)[C@@H]3C[C@@H](c4nc(Cc5ccccc5)no4)C[C@@H]32)cn1 | i
CO[C@H]1C(=O)N(C(C)C)[C@H]1C1CCN(S(=O)(=O)Cc2ccccc2F)CC1 | 17%
COc1cccc2c1Oc1nc(-c3ccccc3)nc(SCC(=O)N3CCCCC3)c1C2 | -23%
CCOC(=O)c1ccc(N2C(=O)c3n[nH]c(C)c3C2c2ccc(C(C)C)cc2)cc1 (stereo not drawn) | -19%
SMILES | Pf Dd2 growth
COCC(=O)NC[C@H]1CCN(Cc2cc(C)nn2C)C[C@H]1N(C)C | 5%
CN(C(=O)Cn1nc2n(c1=O)CCCC2)c1ccccc1 | 2%
COc1ccc(-c2ccnc(N[C@H]3CO[C@H]4[C@@H]3OC[C@H]4OC(=O)Nc3cccc(OC)c3)n2)cc1 | -8%
O=C(Cc1ccc(F)cc1Cl)N1C[C@H]2CC[C@@H]1CN(Cc1cccnc1)C2 | -16%
O=C(Cc1ccccn1)NCC1COc2ncncc2C(=O)N1Cc1ccccc1 (stereo not drawn) | -1%[44.1 µM]
Cc1ccc(-n2c(C3CCN(C(=O)c4cc(C)cc(C)c4)CC3)n[nH]c2=O)cc1 | i
COC(=O)CNC(=O)N1CCC(c2nc(CCOc3ccc(F)cc3)no2)C1 (stereo not drawn) | -24%
COc1cccc(Nc2ncc3c(n2)C(C)(C(=O)N2CC[S+](=O)([O-])CC2)CC3)c1 (stereo not drawn) | -9%[44.1 µM]
Cc1nc(CNC(=O)c2cccc(S(=O)(=O)NCc3cnn(C)c3)c2)no1 | 0%
COCCNC(=O)c1ccc(OC2CCN(C(C)CCSC)CC2)c(Cl)c1 (stereo not drawn) | 11µM*
O=C1CCN(S(=O)(=O)c2ccccc2)CCCN(Cc2ccc3[nH]ccc3c2)CCN1 | 11µM*
CC(=O)N[C@H]1CC[C@]2(C)CCC([C@H](C)C(=O)NCc3ccc(F)cc3)[C@H](O)[C@H]2[C@@H]1C (stereo partly drawn) | i
CC(CCc1ccccc1)NC(=O)c1ccc(Cn2ccn3nc4c(c3c2=O)CCCC4)cc1 (stereo not drawn) | 8.9µM*
O=C1N(C2CCCCC2)C[C@H]2CN(Cc3cccc(Cl)c3)CCN12 | -8%[44.1 µM]
O=C1[C@@H]2C[C@@H](CN2C(=O)c2ccccc2)Oc2ccccc2N1CC1CC1 | 5%[44.1 µM]
O=C(/C=C/c1ccccc1)Nc1cc(-c2nc3ccccc3o2)ccc1Cl | 15%
CC(C)(C)OC(=O)N1CCC(c2c(C(=O)Nc3ccc4c(c3)OCCO4)cnn2-c2ccc(F)cc2)CC1 | 7.9µM*
CCN(CC)CCNC(=O)C1CCCN(c2nnc(C)c3c(C)n(-c4ccc(Cl)cc4)nc23)C1 (stereo not drawn) | 11µM*
CCCCNC(=O)c1cn(C)c2ccc(S(=O)(=O)N3CCCC3)cc2c1=O | -5%
COc1ccccc1CN1Cc2cc(NC(=O)c3ccc4c(c3)OCO4)ccc2OC(C)C1=O (stereo not drawn) | 4µM*
COc1ccc(-c2cc(C[C@H]3CNCC[C@H]3CC(=O)N3CCN(c4ccccc4)CC3)no2)cc1 | -7%
O=C1CC(c2noc(-c3cccc(F)c3)n2)CN1C1CCCCC1 (stereo not drawn) | 20%
